The text below walks through data of PubChem BioAssay (Tox21).

Test [1] is described as follows: qHTS assay to identify small molecule agonists of the hypoxia (HIF-1) signaling pathway - cell viability counter screen (AID 1224844; calls by dose curve; also: nearly all actives have a fitted effect of over 50% in size). A digest of the protocol: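 Cytotoxicity measured by CellTiter-Glo ATP luminescence in the wells also read for beta-lactamase signal. Cells were HRE-bla ME-180 (2,000/well, 0.5% dialyzed FBS), exposed to compounds for 17 h at 37C.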

Test [2] can be described thus: qHTS assay to identify small molecule agonists of H2AX (AID 1224845; active = well fitted activation curve with a large enough effect in the signal ratio in the repeat runs, not every such curve was filed as active; the % refers to the signal ratio). A digest of the protocol: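 Wild-type CHO-K1 cells plated overnight, then exposed 3 hr at 37C to compounds at 15 concentrations (0.76% DMSO). Lysed, then HTRF anti-pH2AX(S139)-cryptate/anti-H2AX-d2 detection after 24 hr at room temperature; emissions 665 and 620 nm.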
(In general: In qHTS, concentration-response curves come from the screen itself.)

A short description of test [3]: qHTS assay to identify small molecule agonists of the hypoxia (HIF-1) signaling pathway (AID 1224846; active = well fitted activation curve with a large enough effect in the signal ratio in the repeat runs, not every such curve was filed as active; the % refers to the signal ratio). Put shortly: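 Compounds added to ME-180 cells carrying hypoxia-response-element beta-lactamase reporter (0.5% dialyzed FBS, 5 h preplating), 17 h at 37C; agonist activity detected by CCF4-AM B/G FRET read-out.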
A short description of test [4]: qHTS assay to identify small molecule agonists of H2AX - cell viability counter screen (AID 1224847; calls by dose curve; also: nearly all actives have a fitted effect of over 30% in size; also: potency is read from the fitted curve at half-maximal effect). Put shortly:
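Cytotoxicity counter screen in wild-type CHO-K1 cells: a 3 hr compound treatment at 37C across 15 concentrations, followed by CellTiter-Glo luminescence to gauge viable cells.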

Test [5] in a line: qHTS assay to identify small molecule antagonists of the estrogen related receptor (ERR) signaling pathway from Tox21 library (AID 1224848). Also: nearly all actives have a fitted effect of over 50% in size. A digest of the protocol:
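Tox21 10K compounds in DMSO tested for ERR pathway antagonism in NTP's ERR cell line; 18 h, 37 C exposure; ONE-Glo luminescence.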

Test [6] is described as follows: qHTS assay to identify small molecule agonists of the estrogen related receptor (ERR) signaling pathway from Tox21 library (AID 1224849; calls by dose curve; also: nearly all actives have a fitted effect of over 15% in size). The following applies: ERR reporter cell line, ONE-Glo luciferase, 18 h; at 92.4 µM (top of the series). Put shortly: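 Luminescent agonist read-out (One-Glo, 30-minute room-temperature incubation) following 18-hour compound treatment at 37 C of the ERR cell line, which had been plated 6 hours before dosing.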

Test [7] in a line: qHTS RealTime-Glo MT Cell Viability Assay in HepG2 cells - 24 hour (AID 1224867). Also: nearly all actives have a fitted effect of over 50% in size. A digest of the protocol:
(§1)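 HepG2 cells were seeded at 600 cells/well together with NanoLuc luciferase and a cell-permeant prosubstrate, preincubated 5 h at 37 C/5% CO2, then pin-dosed with compounds in DMSO. Nonlytic luminescence from viable cells was read at each time point.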

Test [8] is described as follows: A CellTox Green Cytotoxicity Assay to monitor cytotoxicity in HEK293 cells - 0 hour (AID 1224869). Also: nearly all actives have a fitted effect of over 50% in size. Also: potency is read from the fitted curve at half-maximal effect. A digest of the protocol:
(§2)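 Fluorescence from a DNA-binding dye excluded by viable cells was measured repeatedly in the same HEK293 wells (600 cells/well) during continuous compound exposure at 37 C. Each assay gives one read point: 0, 8, 16, 24, 32 or 40 h.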

Test [9] in a line: qHTS RealTime-Glo MT Cell Viability Assay in HepG2 cells - 40 hour (AID 1224870). Also: nearly all actives have a fitted effect of over 50% in size. A digest of the protocol: (§3)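 HepG2 cells mixed with RealTime-Glo MT reagents (NanoLuc plus cell-permeant prosubstrate) were seeded at 600 cells/well, incubated 5 h at 37 C/5% CO2, then pinned with compounds in DMSO; nonlytic luminescence tracked viability during 40 h treatment.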
Test [10] is described as follows: A CellTox Green Cytotoxicity Assay to monitor cytotoxicity in HEK293 cells - 40 hour (AID 1224871). Also: nearly all actives have a fitted effect of over 45% in size. Also: potency is read from the fitted curve at half-maximal effect. Put shortly:
as §2

A short description of test [11]: A CellTox Green Cytotoxicity Assay to monitor cytotoxicity in HEK293 cells - 24 hour (AID 1224875). Also: nearly all actives have a fitted effect of over 45% in size. A digest of the protocol:
as §2

A short description of test [12]: A CellTox Green Cytotoxicity Assay to monitor cytotoxicity in HepG2 cells - 16 hour (AID 1224876). Also: nearly all actives have a fitted effect of over 45% in size. Also: potency is read from the fitted curve at half-maximal effect. Put shortly: (§4)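 Real-time cytotoxicity: fluorescence of a cell-impermeant cyanine dye binding DNA of dead HepG2 cells, measured repeatedly (0–40 h) during compound exposure at 37 C. Cells seeded 600/well with reagent, dosed after 5 h.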
Test [13] is described as follows: qHTS RealTime-Glo MT Cell Viability Assay in HepG2 cells - 32 hour (AID 1224877). Also: nearly all actives have a fitted effect of over 55% in size. A digest of the protocol: as §1
Test [14] is described as follows: A CellTox Green Cytotoxicity Assay to monitor cytotoxicity in HepG2 cells - 24 hour (AID 1224878). Also: nearly all actives have a fitted effect of over 45% in size. Put shortly: as §4
A short description of test [15]: A CellTox Green Cytotoxicity Assay to monitor cytotoxicity in HepG2 cells - 40 hour (AID 1224879). Also: nearly all actives have a fitted effect of over 40% in size. Put shortly: as §4
Test [16] in a line: qHTS RealTime-Glo MT Cell Viability Assay in HEK293 cells - 0 hour (AID 1224880). A digest of the protocol: (§5)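 Luminescence, which tracks viable cell number through reduction of the prosubstrate to a NanoLuc substrate, was read over continuous 37 C culture. Cells (600/well) were premixed with reagent and rested 5 h before 23 nL of compound in DMSO was pinned.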
A short description of test [17]: qHTS RealTime-Glo MT Cell Viability Assay in HEK293 cells - 32 hour (AID 1224868). Put shortly: (§6)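 HEK293 cells were seeded at 600 cells/well together with NanoLuc luciferase and cell-permeant prosubstrate, preincubated 5 h at 37 C/5% CO2, then given compound in DMSO by pintool. Luminescence from viable-cell prosubstrate reduction was read repeatedly over 40 h.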

Test [18] is described as follows: qHTS RealTime-Glo MT Cell Viability Assay in HEK293 cells - 16 hour (AID 1224872). A digest of the protocol:
as §6

Test [19] is described as follows: qHTS RealTime-Glo MT Cell Viability Assay in HepG2 cells - 8 hour (AID 1224873). Also: nearly all actives have a fitted effect of over 55% in size. A digest of the protocol: as §3
Test [20] is described as follows: qHTS RealTime-Glo MT Cell Viability Assay in HEK293 cells - 40 hour (AID 1224874). Also: nearly all actives have a fitted effect of over 50% in size. To be noted: RealTime-Glo luminescence; max response: stronger effect = lower value. Put shortly:
as §5

Values joined by “and” are separate entries in the source; they are usually repeats but may differ in a detail not shown here. Identical values can stand only once. Records with an inconclusive call do not appear. A structure can be active in one record and inactive in another. Active and inactive are the calls of the source. Unless noted, calls follow the shape of the dose curve; as a rule, active = well fitted curve in the direction sought with a large enough effect in the repeat runs; inconclusive = weak or mixed curves; inactive = no such curve, though single readings can be large; an effect the other way counts as inactive or inconclusive.
% is scaled to controls: 0 for no effect and ±100 for the full control effect.

In the case of `Cc1cccc(N=Nc2ccc(N(C)C)cc2)c1`, the Potency entry in [1], in test [2], in [5], in test [7], in test [8] and in test [9] was “inactive” throughout. In addition, the Potency entry in test [10], in test [11], in test [12], in test [13], in test [14] and in test [15] was “inactive” each time. The Potency entry in test [16] is “inactive”. Besides, the molecule was classed as inactive in test [3]. In [4], the Potency was 101 µM (active). Also, the activity change, positive = activation in test [6] is 234% (active) and 86.9% (active).
With `N#Cc1cccnc1`, the Potency result in test [1], in test [2], in [4], in [5], in [7] and in test [17] was “inactive” throughout. For the same molecule, the Potency result in test [8], in test [9], in [10], in [18], in test [19] and in [11] was “inactive” each time. The Potency result in test [12], in test [13], in test [14], in test [15] and in test [16] was “inactive” each time. In test [3], the result was inactive. Also, the activity change, positive = activation in [6] is 5.82% (inactive) and 1.56% (inactive). The max response in test [20] is -3.64% (inactive) and -3.39% (inactive).
Regarding `N#CC(c1ccccc1)c1ccccc1`, the Potency entry in test [1], in test [2], in [4], in test [5], in test [7] and in test [17] was “inactive” each time. The Potency result in test [8], in [9], in test [10], in [18], in [11] and in test [12] was “inactive” each time. Besides, the Potency result in test [13] and in test [16] was “inactive” each time. Also, the result in test [3] was inactive. Moreover, the activity change, positive = activation in test [6] was -14.8% (inactive) and -8.2% (inactive). Moreover, the max response in [20] is -11% (inactive).
With `OCCOCCO`, the Potency entry in test [1], in test [2], in [4], in [7], in test [17] and in [8] was “inactive” in each case. Also, the Potency entry in test [10], in test [18], in test [19], in test [11], in [12] and in test [13] was “inactive” each time. Besides, the Potency entry in [14], in test [15] and in test [16] was “inactive” in each case. Moreover, in test [3], the molecule was called inactive. Besides, in [20], the max response was -1.92% (inactive) and 3.49% (inactive).
As for `CCCCCCCCCCCCCl`, the Potency result in [1], in [2], in test [4], in test [7], in test [17] and in test [9] was “inactive” each time. The Potency entry in [18], in test [19], in test [13] and in test [16] was “inactive” throughout. In addition, the result in [3] was inactive. The Potency result in test [8] is “inactive and 24.5 µM (active)”; in test [10] it was “inactive and 17.4 µM (active)”; in test [12] it was “inactive and 13.8 µM (active)”. Moreover, in [20], the max response was 0% (inactive) and 16.5% (inactive).
For `CC1(C)Cc2cccc(O)c2O1`, the Potency entry in test [1], in test [2], in test [4], in [7], in test [17] and in [8] was “inactive” in each case. The Potency result in test [9], in [10], in test [18], in [11], in test [12] and in [13] was “inactive” in each case. In addition, the Potency result in test [14], in [15] and in test [16] was “inactive” each time. For the same molecule, the molecule was classed as inactive in [3]. Further, the max response in test [20] was 1.32% (inactive) and -0.986% (inactive).
`CC1=C(C(=O)Nc2ccccc2)SCCO1`: the Potency entry in test [1], in [2], in test [4], in test [7], in [17] and in test [8] was “inactive” in each case. The Potency result in [10], in [18], in [19], in test [11], in [12] and in test [13] was “inactive” each time. Moreover, the Potency entry in [14], in test [15] and in test [16] was “inactive” in each case. Moreover, the molecule was classed as inactive in [3]. For the same molecule, the activity change, positive = activation in [6] was -23.3% (inactive) and -26.7% (inactive). Also, the max response in test [20] was -20.6% (inactive) and -17.9% (inactive).
As to `CS(=O)(=O)NC(=O)c1cc(Oc2ccc(C(F)(F)F)cc2Cl)ccc1[N+](=O)[O-]`, the Potency entry in [1], in [2], in test [4], in test [7], in test [17] and in test [8] was “inactive” each time. Moreover, the Potency result in test [9], in test [10], in test [18], in test [11], in test [12] and in test [13] was “inactive” throughout. Also, the Potency result in test [14] and in [16] was “inactive” each time. Further, in test [3], the molecule was called inactive. For the same molecule, in test [20], the max response is 9.57% (inactive) and 9.32% (inactive).
On to `CCCCSP(=O)(SCCCC)SCCCC`, for which the Potency entry in test [1], in test [2], in [4], in test [7], in test [17] and in [8] was “inactive” in each case. Besides, the Potency entry in test [9], in test [10], in test [18], in test [19], in [11] and in [12] was “inactive” in each case. The Potency entry in test [13], in [14], in test [15] and in test [16] was “inactive” each time. Moreover, the molecule was classed as inactive in test [3]. In addition, the max response in [20] is -17.8% (inactive) and -14.6% (inactive).
Take `[Cl-].[Cl-].[Cl-].[Fe+3]`: the Potency entry in [1], in test [2], in test [4], in test [7], in [17] and in [8] was “inactive” each time. Moreover, the Potency result in test [9], in test [10], in test [18], in [11], in test [12] and in test [13] was “inactive” throughout. Also, the Potency result in [14] and in [16] was “inactive” each time. Besides, in test [3], the molecule was classed as inactive. The max response in test [20] was 0.374% (inactive).
In the case of `Nc1ncn[nH]1`, the Potency entry in test [1], in [2], in test [4], in test [7], in test [17] and in [8] was “inactive” each time. The Potency result in test [9], in [10], in [18], in [19], in test [11] and in test [12] was “inactive” each time. The Potency entry in [13], in test [14] and in test [16] was “inactive” throughout. In addition, in test [3], the result was inactive. Also, the max response in test [20] was -0.91% (inactive) and 1.15% (inactive).
Consider `CC(O)CN(CC(C)O)CC(C)O` (centres undefined), for which the Potency result in test [1], in test [2], in test [4], in test [7], in [17] and in test [8] was “inactive” each time. The Potency result in [10], in test [18], in test [19], in test [11], in test [12] and in [13] was “inactive” in each case. Further, the Potency result in test [14], in test [15] and in [16] was “inactive” each time. For the same molecule, in [3], the outcome was inactive. Further, the max response in test [20] was 2.85% (inactive) and 7.82% (inactive).
